Reference: PubChem BioAssay (NCATS)
Results filed as inconclusive are left out. Entries that show only a call come without a potency. Active and inactive are the calls of the source. Unless noted, the call rests on the fitted dose curve; in most records, active means well fitted curve in the direction sought with a large enough effect; inconclusive means small, poorly fitted or top-dose-only effect, or another doubt; inactive means no such curve, though single readings can be large; an effect the other way counts as inactive or inconclusive.

What was measured:
[1] = Cytometric Cell-Based qHTS for Inhibitors of the mTORC1 Signaling Pathway in MEF (Tsc2-/-, p53-/-) Cells (AID 2660);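 further: Tsc2 and p53 null MEFs carrying empty vector with compound for 24 h; percent of cells above a phospho-rpS6 to PI ratio cutoff in each well; series mostly up to about 38 µM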
In short: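 Readout: Alexa-488 phospho-rpS6 (Ser235/236) intensity divided by PI intensity, thresholded against 7.5 nM rapamycin wells and reported as % positive cells. PI cell count served as the viability measure. Compound exposure was 24 hrs at 37 degree Celsius.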

[2] = High Content Imaging Cell-Based qHTS for Inhibitors of the mTORC1 Signaling Pathway in MEF (Tsc2-/-, p53-/-) Cells (AID 2666);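 further: percent of cells scored positive for phospho-rpS6 Ser235/236 immunostaining by imaging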
In short: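 MEF Tsc2-/- p53-/- (empty vector), DMEM/10% FBS; cpd 24 h 37 °C; PFA fix, Alexa-488 p-rpS6 S235/236 Ab, Hoechst; imaged; rapamycin-defined inhibition; % positive cells/well.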

[3] = High Content Imaging Cell-Based qHTS for Inhibitors of the mTORC1 Signaling Pathway in MEF Cells (AID 2667); further: potency means the concentration at half of the fitted maximal effect
In short: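 Read-out is the share of phospho-rpS6-positive cells per well, from Hoechst-normalized Alexa-488 Ser235/236 staining imaged on IN Cell. Cells: WT Tsc2-expressing Tsc2-/-, p53-/- MEFs exposed to compound for 24 hrs.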

[4] = Cytometry Cell-Based qHTS for Inhibitors of the mTORC1 Signaling Pathway in MEF cells (AID 2668); further: potency means the concentration at half of the fitted maximal effect
In short: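 In MEFs grown in DMEM + 10% FBS, a 24 hrs compound exposure preceded imaging of phospho-rpS6 Ser235/236 by laser-scanning cytometry.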

[5] = target: Ubiquitin carboxyl-terminal hydrolase 2 (Homo sapiens) (UniProt O75604); assay: qHTS Validation Assay for Inhibitors of Ubiquitin-specific Protease USP2a Using CHOP2 as the Reporter (AID 463106)
In short: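 Fluorescence read-out at Ex 485nm/Em 531nm after 60min RT, following addition of 25nM Ub-CHOP2 plus 25nM reporter substrate to USP2 core (10nM) pretreated 30min with compound. Data normalized to NEM full inhibition; concentration-response curves fitted.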

[6] = target: DNA polymerase III PolC-type (Bacillus subtilis (strain 168)) (UniProt P13267); assay: qHTS Validation Assay for the Inhibitors of DNA Replication in Gram-Positive Bacteria (AID 485295); further: potency means the concentration at half of the fitted maximal effect
In short: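 Inhibition of DNA synthesis by the reconstituted PolC holoenzyme, monitored through PicoGreen staining of dsDNA formed from ssM13Gori, dNTPs and NTPs, with compound preincubation and room-temperature reaction.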

[7] = target: Tumor susceptibility gene 101 protein (Homo sapiens) (UniProt Q99816); assay: qHTS Validation Assay for Iinhibitors of HIV-1 Budding by Blocking the Interaction of PTAP/TSG101 (AID 485342; calls by dose curve)
In short: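 Compound wells held the Tsg101 binding domain (10 uM) and a FITC-conjugated PTAP peptide (50 nM) in buffer at pH 7.5 containing 0.15 M NaCl and 0.01% Tween 20; polarization was recorded after 20 min, r.t.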

[8] = qHTS Validation Assay to Find Inhibitors of Chronic Active B-Cell Receptor Signaling (AID 485345; active means well fitted curve in the direction sought with a large enough effect in the main read-out, with a control signal flat, not every such curve was filed as active)
In short: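 TMD8 ABC-DLBCL cells stably carrying doxycycline-inducible IkappaBalpha–green luciferase fusion plus unfused red luciferase; compounds 46 uM to 3 nM, 4 h at 37C with doxycycline. Corrected green/red luminescence ratio normalized to 10 uM MG-132 and basal cell wells; curves fitted.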

[9] = target: Beta-2 adrenergic receptor (Homo sapiens) (UniProt P07550); assay: qHTS validation assay of beta-arrestin-biased ligands of beta2-adrenergic receptor (AID 485366)
In short: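 Agonist activity is measured as luciferase luminescence downstream of beta-arrestin recruitment to recombinant beta2-AR in Tango cells. Exposure lasts 18 hr at 37 degrees C, and curves are categorized by r2, response size and activity.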

[10] = target: ATP-dependent 6-phosphofructokinase (Trypanosoma brucei brucei) (UniProt O15648); assay: qHTS Validation Assay to Find Inhibitors of T. brucei phosphofructokinase (AID 485368)
In short: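 Inhibition derived from concentration-response curves of luminescence, ranked by r2, response size and curve class; the underlying reaction used 1.25 nM PFK, 0.1 mM ATP and 0.5 mM F6P, 45 min, room temperature.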

[11] = target: Thioredoxin reductase 1, cytoplasmic (Rattus norvegicus) (UniProt O89049); assay: qHTS Assay for Substrates of Mammalian Selenoprotein Thioredoxin Reductase 1 (TrxR1) (AID 488772);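 further: series mostly up to about 57 µM; a drop in NADPH fluorescence below the no-compound background marks a TrxR1 substrate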
In short: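 In this dual-purpose format, potential substrates are identified from the first fluorescence read after selenite addition, not from the 8-minute delta. Rat enzyme is preincubated with NADPH and then with compound at ~22 deg C.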

[12] = target: Thioredoxin reductase 1, cytoplasmic (Rattus norvegicus) (UniProt O89049); assay: qHTS Assay for Inhibitors of Mammalian Selenoprotein Thioredoxin Reductase 1 (TrxR1) (AID 488773); settings: Potency: inhibition;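 further: drop in NADPH fluorescence over an 8 min run after selenite addition; series mostly up to about 57 µM; nearly all actives have a fitted effect of over 40% in size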
In short: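 Inhibition is scored from the loss of NADPH fluorescence between first and last reads of an 8-min kinetic run. Selenite (400 uM) was the substrate, added after 15 min compound preincubation at room temperature.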

[13] = target: Chromobox protein homolog 1 (Homo sapiens) (UniProt P83916); assay: qHTS Validation Assay for Inhibitors of HP1-beta Chromodomain Interactions with Methylated Histone Tails (AID 488953); further: nearly all actives have a fitted effect of over 50% in size; further: potency means the concentration at half of the fitted maximal effect
In short: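 Compounds pinned into a preassembled complex of HP1-beta and trimethyl-K9 histone H3(1-18) biotin peptide (50 nM each; PBS pH 7.4, 0.01% Tween-20). After 30 min, bead-based AlphaScreen detection followed.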

[14] = target: Methanococcus maripaludis chaperonin (MmCpn) (UniProt Q6LX38); assay: High-Throughput Screening for Modulators of Cytosolic Chaperonin Activity: MmCpn Primary Screen (AID 488978)
In short: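 HTRF readout (320 nm excitation, 590/665 nm emission) of ADP generated by 50 nM MmCpn hydrolysing 30 uM ATP during 10 min at 37C; compound preincubated 5 min RT.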

[15] = target: M-phase phosphoprotein 8 (Homo sapiens) (UniProt Q99549); assay: qHTS Validation Assay for Inhibitors for MPP8 Chromodomain Interactions with Methylated Histone Tails (AID 488949);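 further: 50 nM MPP8 with 50 nM peptide preformed then compounds added for 30 min; AlphaScreen signal from MPP8 chromodomain bound to biotinylated H3K9me3 peptide; top concentration of the series differs between compounds; nearly all actives have a fitted effect of over 55% in size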
In short: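 Chemiluminescent proximity assay: histidine-tag capture via nickel acceptor beads, biotin peptide via streptavidin donor beads. Protein and peptide each at 50 nM, pH 7.4, with 30 min incubations at room temperature for complex formation, compound exposure and bead binding.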

[16] = Validation screen for small molecules that induce DNA re-replication in MCF 10A normal breast cells (AID 463097); further: potency means the concentration at half of the fitted maximal effect; nearly all actives have a fitted effect of over 60% in size
In short: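 Following 48 hr compound incubation (37 C, 5% CO2), MCF 10A cells receive Hoechst for 40 min at 37 C. Nuclei are then scanned (excitation 405 nm, emission 500-530 nm) for total fluorescence intensity.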

[17] = Quantitative high throughput screen for delayed death inhibitors of the malarial parasite plastid, 96 hour incubation (AID 488745); further: nearly all actives have a fitted effect of over 70% in size; further: potency means the concentration at half of the fitted maximal effect
In short: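 Two-generation (96 h) exposure of luciferase-reporter P. falciparum in erythrocytes, 2% hematocrit, 0.1% parasitemia final, 37 C, 5% CO2, RPMI 1640 with 0.5% Albumax. Growth inhibition scored by reduced luminescence.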

[18] = Quantitative high throughput screen for delayed death inhibitors of the malarial parasite plastid, 48 hour incubation (AID 488752); further: nearly all actives have a fitted effect of over 65% in size; further: potency means the concentration at half of the fitted maximal effect
In short: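 Cultures: infected erythrocytes at final 2% hematocrit and 0.1% parasitemia in Albumax-supplemented RPMI. Parasites express integrated firefly luciferase. Incubation with compound lasts 48 h before luminescent detection of remaining reporter activity.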

[19] = target: Flap endonuclease 1 (Homo sapiens) (UniProt P39748); assay: qHTS Validation Assay for the Inhibitors of Human Flap endonuclease 1 (FEN1) (AID 488816); further: potency means the concentration at half of the fitted maximal effect
In short: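 Enzyme reagent 10 nM; cpds pinned; 15 min RT preinc.; substrate 50 nM final; reads t=0 and 15 min; no-enzyme buffer wells as neg. control; normalized data, 4-parameter Hill fit.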

DNA polymerase III PolC-type (Bacillus subtilis (strain 168)), sequence (P13267 whole entry, looked up): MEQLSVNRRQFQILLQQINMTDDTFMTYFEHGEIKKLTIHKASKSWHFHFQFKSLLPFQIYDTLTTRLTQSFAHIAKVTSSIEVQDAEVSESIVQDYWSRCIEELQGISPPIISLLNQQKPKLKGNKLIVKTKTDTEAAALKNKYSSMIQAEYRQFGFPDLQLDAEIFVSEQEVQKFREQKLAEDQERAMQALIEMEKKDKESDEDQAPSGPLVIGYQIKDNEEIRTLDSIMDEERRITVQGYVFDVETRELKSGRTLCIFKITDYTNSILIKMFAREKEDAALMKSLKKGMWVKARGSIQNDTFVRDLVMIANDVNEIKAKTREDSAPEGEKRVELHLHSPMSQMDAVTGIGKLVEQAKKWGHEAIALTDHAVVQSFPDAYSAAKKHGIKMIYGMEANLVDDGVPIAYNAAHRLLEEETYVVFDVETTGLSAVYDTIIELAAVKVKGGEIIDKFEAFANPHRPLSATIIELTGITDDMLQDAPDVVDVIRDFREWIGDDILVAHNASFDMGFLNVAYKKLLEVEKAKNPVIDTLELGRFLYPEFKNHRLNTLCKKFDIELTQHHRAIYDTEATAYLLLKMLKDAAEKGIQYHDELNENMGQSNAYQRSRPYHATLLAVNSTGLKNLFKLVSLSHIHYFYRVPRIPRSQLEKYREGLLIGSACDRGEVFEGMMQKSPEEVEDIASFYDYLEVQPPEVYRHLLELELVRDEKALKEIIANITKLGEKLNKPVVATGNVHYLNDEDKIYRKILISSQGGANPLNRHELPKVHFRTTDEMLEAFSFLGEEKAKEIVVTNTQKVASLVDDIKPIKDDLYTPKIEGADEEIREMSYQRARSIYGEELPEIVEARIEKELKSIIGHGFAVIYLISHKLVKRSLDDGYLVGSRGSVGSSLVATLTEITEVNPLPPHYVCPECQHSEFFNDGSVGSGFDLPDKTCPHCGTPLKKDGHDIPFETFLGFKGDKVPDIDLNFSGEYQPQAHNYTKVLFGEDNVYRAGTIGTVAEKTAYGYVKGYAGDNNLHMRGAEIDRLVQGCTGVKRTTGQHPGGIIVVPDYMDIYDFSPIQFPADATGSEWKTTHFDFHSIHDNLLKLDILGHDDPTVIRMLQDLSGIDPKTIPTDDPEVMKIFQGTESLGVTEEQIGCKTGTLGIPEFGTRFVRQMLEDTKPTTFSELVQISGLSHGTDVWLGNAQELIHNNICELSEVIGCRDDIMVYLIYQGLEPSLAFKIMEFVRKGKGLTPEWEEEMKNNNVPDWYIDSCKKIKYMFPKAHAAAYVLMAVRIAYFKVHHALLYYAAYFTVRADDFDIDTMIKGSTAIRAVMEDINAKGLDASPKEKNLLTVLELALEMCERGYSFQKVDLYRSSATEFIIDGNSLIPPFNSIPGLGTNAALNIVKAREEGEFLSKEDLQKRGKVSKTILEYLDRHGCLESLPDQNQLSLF
Flap endonuclease 1 (Homo sapiens), sequence (P39748 whole entry, looked up): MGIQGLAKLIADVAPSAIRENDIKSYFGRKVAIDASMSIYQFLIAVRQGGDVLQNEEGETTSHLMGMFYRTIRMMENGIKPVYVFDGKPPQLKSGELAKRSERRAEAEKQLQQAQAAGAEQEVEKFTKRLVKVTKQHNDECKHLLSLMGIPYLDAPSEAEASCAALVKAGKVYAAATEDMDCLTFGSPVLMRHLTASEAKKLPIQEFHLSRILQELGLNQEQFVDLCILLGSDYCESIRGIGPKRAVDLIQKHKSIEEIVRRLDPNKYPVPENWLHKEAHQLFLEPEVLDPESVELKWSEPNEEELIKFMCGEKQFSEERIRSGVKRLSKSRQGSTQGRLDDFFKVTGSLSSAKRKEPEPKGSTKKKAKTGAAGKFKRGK
M-phase phosphoprotein 8 (Homo sapiens), sequence (Q99549 whole entry, looked up): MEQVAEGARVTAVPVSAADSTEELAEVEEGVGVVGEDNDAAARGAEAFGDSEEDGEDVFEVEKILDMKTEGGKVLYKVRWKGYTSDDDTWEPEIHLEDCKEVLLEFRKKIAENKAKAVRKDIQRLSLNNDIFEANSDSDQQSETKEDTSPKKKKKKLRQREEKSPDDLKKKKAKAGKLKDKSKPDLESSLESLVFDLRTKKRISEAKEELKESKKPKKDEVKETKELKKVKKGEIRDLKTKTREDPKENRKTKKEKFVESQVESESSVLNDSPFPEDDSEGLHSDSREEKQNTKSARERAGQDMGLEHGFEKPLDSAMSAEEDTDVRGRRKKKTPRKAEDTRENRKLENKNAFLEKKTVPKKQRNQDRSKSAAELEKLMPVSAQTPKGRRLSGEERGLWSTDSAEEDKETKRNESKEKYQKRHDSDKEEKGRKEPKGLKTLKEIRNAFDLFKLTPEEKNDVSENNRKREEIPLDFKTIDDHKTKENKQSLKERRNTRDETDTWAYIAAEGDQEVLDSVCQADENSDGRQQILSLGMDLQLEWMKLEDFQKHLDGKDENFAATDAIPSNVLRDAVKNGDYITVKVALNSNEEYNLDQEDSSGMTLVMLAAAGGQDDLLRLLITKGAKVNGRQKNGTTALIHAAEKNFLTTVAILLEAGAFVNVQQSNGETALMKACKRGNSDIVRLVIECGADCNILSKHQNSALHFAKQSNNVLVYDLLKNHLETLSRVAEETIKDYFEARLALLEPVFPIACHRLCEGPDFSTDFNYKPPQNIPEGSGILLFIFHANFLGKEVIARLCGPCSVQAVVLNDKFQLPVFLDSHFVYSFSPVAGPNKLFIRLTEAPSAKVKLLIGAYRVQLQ
Tumor susceptibility gene 101 protein (Homo sapiens), sequence (Q99816 whole entry, looked up, the tested form may be a part): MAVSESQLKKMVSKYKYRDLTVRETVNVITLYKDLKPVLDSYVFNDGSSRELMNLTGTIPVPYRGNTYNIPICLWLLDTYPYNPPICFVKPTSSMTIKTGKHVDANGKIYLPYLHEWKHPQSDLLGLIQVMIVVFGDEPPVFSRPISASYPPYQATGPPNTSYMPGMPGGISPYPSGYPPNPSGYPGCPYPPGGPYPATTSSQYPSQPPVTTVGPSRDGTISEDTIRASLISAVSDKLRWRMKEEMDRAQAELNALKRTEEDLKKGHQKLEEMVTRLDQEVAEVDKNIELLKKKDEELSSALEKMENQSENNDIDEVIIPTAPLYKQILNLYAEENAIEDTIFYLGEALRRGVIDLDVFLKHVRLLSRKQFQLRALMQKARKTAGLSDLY
ATP-dependent 6-phosphofructokinase (Trypanosoma brucei brucei), sequence (O15648 whole entry, looked up): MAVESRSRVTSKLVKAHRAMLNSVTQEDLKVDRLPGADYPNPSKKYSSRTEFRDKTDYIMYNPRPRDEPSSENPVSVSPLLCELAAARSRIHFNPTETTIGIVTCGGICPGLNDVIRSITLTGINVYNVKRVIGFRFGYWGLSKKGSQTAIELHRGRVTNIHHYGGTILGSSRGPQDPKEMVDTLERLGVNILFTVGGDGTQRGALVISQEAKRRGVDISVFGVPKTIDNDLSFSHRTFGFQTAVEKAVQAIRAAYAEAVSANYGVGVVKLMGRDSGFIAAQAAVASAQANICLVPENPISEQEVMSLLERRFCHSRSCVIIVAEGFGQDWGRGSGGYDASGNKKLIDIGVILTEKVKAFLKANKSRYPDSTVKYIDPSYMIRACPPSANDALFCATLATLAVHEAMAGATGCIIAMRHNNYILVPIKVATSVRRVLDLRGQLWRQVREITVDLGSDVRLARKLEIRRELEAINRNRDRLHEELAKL
Ubiquitin carboxyl-terminal hydrolase 2 (Homo sapiens), sequence (O75604 whole entry, looked up): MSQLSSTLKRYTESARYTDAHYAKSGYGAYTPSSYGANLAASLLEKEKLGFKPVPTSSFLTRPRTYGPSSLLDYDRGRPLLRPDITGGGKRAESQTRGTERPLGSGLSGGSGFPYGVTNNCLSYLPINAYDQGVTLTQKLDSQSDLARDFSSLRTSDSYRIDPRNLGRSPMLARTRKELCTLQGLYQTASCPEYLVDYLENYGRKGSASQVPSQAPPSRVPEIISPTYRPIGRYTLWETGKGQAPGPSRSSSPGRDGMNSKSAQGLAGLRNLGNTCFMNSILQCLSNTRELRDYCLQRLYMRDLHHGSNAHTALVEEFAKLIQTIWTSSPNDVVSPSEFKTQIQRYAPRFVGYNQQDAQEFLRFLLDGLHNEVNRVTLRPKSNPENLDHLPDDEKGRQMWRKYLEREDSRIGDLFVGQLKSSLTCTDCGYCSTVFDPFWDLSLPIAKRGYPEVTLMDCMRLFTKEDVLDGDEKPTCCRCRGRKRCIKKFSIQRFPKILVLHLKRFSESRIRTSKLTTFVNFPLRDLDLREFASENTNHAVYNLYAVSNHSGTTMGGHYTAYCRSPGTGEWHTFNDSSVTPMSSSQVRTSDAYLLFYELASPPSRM
Methanococcus maripaludis chaperonin (MmCpn), sequence (Q6LX38 1-543): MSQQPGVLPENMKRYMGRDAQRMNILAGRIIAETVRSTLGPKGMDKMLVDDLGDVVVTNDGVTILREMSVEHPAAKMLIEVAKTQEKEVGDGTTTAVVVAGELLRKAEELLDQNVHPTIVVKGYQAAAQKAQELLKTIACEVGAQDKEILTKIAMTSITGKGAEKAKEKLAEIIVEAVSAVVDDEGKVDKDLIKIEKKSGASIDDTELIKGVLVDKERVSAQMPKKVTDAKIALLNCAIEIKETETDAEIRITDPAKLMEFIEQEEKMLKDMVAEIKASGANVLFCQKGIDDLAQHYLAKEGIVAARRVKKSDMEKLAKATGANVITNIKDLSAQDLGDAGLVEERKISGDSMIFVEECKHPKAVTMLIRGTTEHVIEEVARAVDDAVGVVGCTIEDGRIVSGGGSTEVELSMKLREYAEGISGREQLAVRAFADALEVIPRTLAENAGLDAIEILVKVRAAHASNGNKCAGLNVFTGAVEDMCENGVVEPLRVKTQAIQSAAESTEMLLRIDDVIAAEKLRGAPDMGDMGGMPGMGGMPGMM
Chromobox protein homolog 1 (Homo sapiens), sequence (P83916 whole entry, looked up): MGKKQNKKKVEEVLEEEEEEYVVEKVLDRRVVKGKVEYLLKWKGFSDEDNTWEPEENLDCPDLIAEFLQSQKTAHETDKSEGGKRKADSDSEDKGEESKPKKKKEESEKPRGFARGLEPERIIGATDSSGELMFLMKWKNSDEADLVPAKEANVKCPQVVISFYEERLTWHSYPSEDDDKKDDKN

SMILES	outcome [1]	Potency [2]	Potency [3]	Potency [4]	Potency [5]	Potency [6]	outcome [7]	outcome [8]	outcome [9]	Potency [10]	outcome [11]	Potency [12]	Potency [13]	outcome [14]	Potency [15]	Potency [16]	Potency [17]	Potency [18]	Potency [19]
NC[C@@H]1O[C@H](c2ccccc2)Cc2c1ccc(O)c2O	inactive	inactive	inactive	inactive	inactive	inactive	inactive	inactive	inactive	inactive	inactive	inactive	inactive	inactive					
CC#CCOC(=O)c1c(C)nc2sc3c(c2c1N)CCC(O)C3 (configuration not stated)	inactive	inactive	inactive	inactive	inactive	inactive	inactive	inactive	inactive	inactive	inactive	inactive	inactive	inactive	inactive				
CCC1(O)CC2CN(CCc3c([nH]c4ccccc34)[C@@](C(=O)OC)(c3cc4c(cc3OC)N(C=O)C3[C@]45CCN4CC=C[C@@](CC)([C@@H](OC(C)=O)[C@]3(O)C(=O)OC)[C@H]45)C2)C1 (some centres not stated)	inactive	inactive	inactive		inactive	inactive	inactive		inactive		inactive	inactive		inactive	inactive	0.0447 µM (active)	0.117 µM (active)	0.131 µM (active)	
Cc1cccc(C(=O)NCN2CCN(c3ccccc3C#N)CC2)c1	inactive	inactive	inactive	inactive	inactive	inactive		inactive	inactive		inactive		inactive	inactive	inactive				inactive
Nc1ccc(-c2nc3ccc(-c4nc5ccc(N)cc5[nH]4)cc3[nH]2)cc1	inactive	inactive	inactive	inactive		21.2 µM (active)	inactive		inactive		inactive	inactive	39.8 µM (active)				0.262 µM (active)	0.415 µM (active)	21.2 µM (active)
CCCCCCCCCCC/C=C\C(C)(C)/C=C\CCCC(=O)O	inactive	inactive	inactive	inactive		inactive	inactive	inactive	inactive			inactive		inactive	inactive			inactive	
O=C(O)CCC/C=C\C[C@@H]1[C@@H](/C=C/[C@H](O)C2Cc3ccccc3C2)[C@@H](F)C[C@@H]1O	inactive	inactive	inactive	inactive		inactive	inactive	inactive	inactive	inactive	inactive	inactive		inactive	inactive				inactive
O=C1OC(=O)C2C3CCC(O3)C12 (configuration not stated)	inactive	inactive	inactive	inactive	inactive		inactive		inactive	inactive	inactive	inactive	inactive	inactive	inactive		inactive	inactive	inactive
N=C(N)c1ccc(OCCCCCOc2ccc(C(=N)N)cc2)cc1 (tested in a mixture with another compound)	inactive	inactive	11.7 µM (active)	10.4 µM (active)		inactive	inactive	inactive	inactive		inactive	inactive	inactive	inactive	inactive			0.185 µM (active)	inactive
CN1CCN(c2nc3cc(C(F)(F)F)ccc3n3cccc23)CC1	inactive	inactive	inactive	inactive	inactive	inactive	inactive				inactive	inactive		inactive	inactive			8.28 µM (active)	inactive
COc1cc(/C=C(\C#N)C(=O)Nc2nnc(C(F)(F)F)s2)ccc1OCc1ccc(C(F)(F)F)cc1C(F)(F)F	inactive	inactive	inactive	inactive		10.6 µM (active)			inactive			inactive	89.1 µM (active)	inactive	inactive				inactive
O=c1onc2cnc3ccccc3n12	inactive	inactive	inactive	inactive			inactive		inactive			inactive		inactive	inactive		inactive	inactive	inactive
c1ccc(C(NCCNC(c2ccccc2)c2ccccc2)c2ccccc2)cc1	inactive	inactive	13.1 µM (active)	18.5 µM (active)	inactive	inactive	inactive			inactive				inactive					inactive
